Source: PubChem
AMA1 RON2 block: disrupts binding of P. falciparum AMA1 to RON2; AID 720542; AlphaScreen AMA1-biotinylated RON2 peptide binding; actives 0.2% (n = 360,000); Potency, µM (titrated, usually from 58.2 µM), hits mostly inhibitors; note: nearly all actives have a fitted effect of over 45% in size
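AMA1 (3D7) with his tag at 25 nM final met compounds first, then biotinylated RON2 peptide at 25 nM; detection used donor plus acceptor beads, 10 µg/mL apiece, read by AlphaScreen after 30 min at room temperature.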
Pf growth 48h: P. falciparum growth inhibition at 48 hours (one generation) | P. falciparum luciferase growth in erythrocytes, 48 h | actives 5.9% (n = 310,000) | AID 504832 | Potency, µM (doses to about 28.7 µM), most hits filed as inhibitors
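Parasite viability was followed by luminescence of a genomically integrated firefly luciferase. Cultures held 0.1% parasitemia at 2% hematocrit (final), incubated under 5% CO2 at 37 C.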
NS1 inh: blocks influenza NS1 protein function. Potency, µM (titrated, usually from 46.1 µM). actives 0.4% (n = 270,000). AID 2326; calls by dose curve; note: actives are rising curves; nearly all actives have a fitted effect of over 50% in size
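Read-out: OD600 growth recovery of NS1-expressing budding yeast. Cells grown overnight at 30C in -URA glucose medium, washed, resuspended and diluted 1:100 in 2% galactose assay medium, pH 6.0. Same strain lacking NS1 served as positive control.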
Sm TGR inh: blocks Schistosoma mansoni thioredoxin glutathione reductase; Q962Y6; purified TGR, DTNB reduction, TNB absorbance 405 nm; Potency, µM (titrated, usually from 114 µM), hits mostly inhibitors; actives 3% (n = 360,000); AID 485364; note: nearly all actives have a fitted effect of over 60% in size
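First, TGR (20 nM dispensed) and NADPH were mixed with compound. Second, a 15 min room-temperature incubation followed. Third, further NADPH and then DTNB were added to start the reaction. Finally, TNB absorbance was monitored kinetically.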
Pf growth 96h: P. falciparum growth inhibition at 96 hour, primary screen for plastid delayed-death inhibitors | actives 6.9% (n = 320,000) | P. falciparum luciferase reporter growth, 96 h | AID 504834 | Potency, µM (series often up to 28.7 µM), hits mostly inhibitors
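Luminescence readout: decreased luciferase signal marks inhibited growth of reporter-expressing P. falciparum in infected red cells (2% hematocrit, 0.05% parasitemia final), exposed to compound two generations (96 h, 37 C, 5% CO2).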
Large screens that a line does not name were inactive. An excerpt weighted towards active compounds, which were near 11% of everything screened. Unless noted, calls come from the whole dose curve; as a rule, active = well fitted curve in the direction sought with a large enough effect; inconclusive = small, poorly fitted or top-dose-only effect, or another doubt; inactive = no such curve, though single readings can be large; an effect the other way counts as inactive or inconclusive.

CCC(=O)N1CCc2cc(Br)cc(S(=O)(=O)CCC(=O)NCc3ccc(Cl)cc3)c21	none (no result: AMA1 RON2 block, Pf growth 48h, NS1 inh, Pf growth 96h)
c1ccc(C2(Cn3ccc4ccccc43)OCCO2)cc1	Pf growth 48h 13µM, Pf growth 96h inconclusive
CC12CCC(C(=O)N3CCN(C(c4ccccc4)c4ccccc4)CC3)(OC1=O)C2(C)C (stereo not given)	Pf growth 96h 1.7µM (no result: Pf growth 48h)
O=C(O)CC/C(=N/Nc1ncc(C(F)(F)F)cc1Cl)C(=O)O	none (no result: Sm TGR inh)
O=C(Cn1cnc2c(NCc3ccccc3)ncnc21)NCCc1cc2ccccc2[nH]1	none (no result: Pf growth 48h, NS1 inh, Sm TGR inh, Pf growth 96h)
COc1ccc(-c2nc3n(n2)C(c2ccc(OC)cc2)C(C(=O)Nc2cccnc2)=C(C)N3)cc1 (stereo not given)	none (no result: AMA1 RON2 block, Pf growth 48h, NS1 inh, Pf growth 96h)
CCC(C)Sc1nc(O)c(Cc2ccccc2)c(=O)[nH]1 (stereo not given)	Pf growth 96h 2.62µM (no result: Pf growth 48h)
O=C(NNC(=S)Nc1ccc(Br)cc1)c1ccccc1Br	Pf growth 96h 9.28µM
CC1=CC(c2ccc(Cl)cc2)n2nc(N3C(=O)CCC3=O)nc2N1 (stereo not given)	none
COc1ccc(OC)c(C2CC(=O)N3CN(c4cccc(Cl)c4)CSC3=C2C#N)c1 (stereo not given)	Sm TGR inh 50.1µM, Pf growth 96h 7.38µM (no result: Pf growth 48h)
FC(F)(F)c1cc(-c2ccco2)nc(NCc2ccccc2)n1	Pf growth 48h inconclusive, Sm TGR inh 17.8µM, Pf growth 96h inconclusive
Cc1nc(NC(=O)c2ccco2)sc1-c1csc(Nc2ccc(Cl)cc2Cl)n1	Pf growth 48h inconclusive, Pf growth 96h 8.28µM
CC(=O)OC(C)(C)/C=C/C(=O)[C@](C)(O)[C@H]1[C@H](O)C[C@@]2(C)[C@@H]3CC=C4[C@H](C[C@H](O)C(=O)C4(C)C)[C@]3(C)C(=O)C[C@]12C	Pf growth 48h 3.7µM, Pf growth 96h 3.29µM
O=C(NCCS(=O)(=O)N1CCN(c2ccccc2)CC1)C1CCCC1	none (no result: NS1 inh)
Cc1ccc(NC(=O)CSC(C)c2nc3ccccc3c(=O)[nH]2)cc1 (stereo not given)	Pf growth 96h 15µM
O=C(Nc1ccc(OC(F)(F)F)cc1)c1cccc(-n2cnnn2)c1	Pf growth 48h inconclusive, Pf growth 96h 10.4µM (no result: NS1 inh)
COc1cccc(/C=N/NC(=O)C[n+]2ccccc2)c1O	Pf growth 48h inconclusive, Pf growth 96h 5.9µM
CCOc1ccc(NC(=O)COc2cccc3c2CCN(Cc2cccnc2)C3=O)cc1	Pf growth 48h 12µM, Pf growth 96h inconclusive
COc1ccc(C2C(=O)N(CCc3ccccc3)CC(=O)N2C2CCCCC2)cc1 (stereo not given)	Pf growth 96h 5.2µM (no result: Pf growth 48h)
CC(Oc1ccc2c(c1)c1ccnc3c4ccccc4c(=O)n2c13)C(=O)NCCN1CCOCC1 (stereo not given)	Pf growth 48h 4.65µM, Pf growth 96h 4.15µM
CCC(=O)Nc1sc2c(c1C#N)CC(C)(C)NC2(C)C	none
CN(C)CCCNc1c2ccccc2nc2ccccc12	Pf growth 48h 1µM
COC(=O)c1ccc(CSC2=NC[C@@H]3[C@@H]4C(=O)N(Cc5ccccc5)C(=O)[C@@H]4[C@](C)(C(=O)OC)N23)cc1	none (no result: Pf growth 48h, NS1 inh, Sm TGR inh, Pf growth 96h)
Cc1cccc(N2CCN(C(=O)c3ccc(CS(=O)Cc4cccc(Cl)c4)o3)CC2)c1C (stereo not given)	Sm TGR inh 40µM, Pf growth 96h inconclusive
CCCN1CCN(C(=O)C2CCN(c3ncnc4c3nc3n4CCCCC3)CC2)CC1	Pf growth 96h inconclusive
O=c1oc2cc(O)ccc2cc1-c1nc2c(s1)CCc1ccccc1-2	Pf growth 96h 9.3µM
Nc1cc(=O)n(Cc2ccccc2)c(=O)n1-c1ccc(F)cc1	Pf growth 96h inconclusive
Cc1ccc(-n2c(=O)c3c4c(sc3n(Cc3ccccc3F)c2=O)CCC4)cc1C	none (no result: AMA1 RON2 block, Pf growth 48h, NS1 inh, Pf growth 96h)
COc1cc(/C=C2/CCC/C(=C\c3cc(O)c(OC)c(Cl)c3)C2=O)cc(Cl)c1O	Pf growth 48h inconclusive, Pf growth 96h 0.13µM
COc1ccc(NC(=O)Cn2c(=O)n(Cc3nc(-c4ccccc4)no3)c(=O)c3ccccc32)cc1Cl	none (no result: AMA1 RON2 block, Pf growth 48h, NS1 inh, Pf growth 96h)
Cc1cc(C)c(S(=O)(=O)NCC(c2cccs2)S(=O)(=O)c2ccccc2)c(C)c1 (stereo not given)	Sm TGR inh 0.32µM (no result: AMA1 RON2 block, Pf growth 48h, NS1 inh, Pf growth 96h)
Nc1ccc(-c2ncc(-c3ccccc3)o2)cc1	AMA1 RON2 block inconclusive, Pf growth 48h 9.3µM, Pf growth 96h inconclusive
